# GLD-1 RNA inh = GLD-1/TGE RNA complex disruptors, primary screen, biochemical, fluorescence polarization | purified GLD-1 + fluorescein TGE RNA | Female germline-specific tumor suppressor gld-1 (Caenorhabditis elegans), Q17339 | actives 0.44% (n = 320,000) | AID 2280, 2010 | inhibition, % at 5.96 µM;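 active means percent inhibition above a per-plate cutoff, the plate mean of test compounds plus 3 SD, cut at about 30% in these data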;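 further: 0% = DMSO wells with GLD-1 and probe and 100% = wells lacking GLD-1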
# BCLXL inh = inhibitors of human Bcl-xL, primary screen, biochemical, fluorescence polarization, HTS | Bcl-2-like protein 1 (Homo sapiens), Q07817 | GST-Bcl-xL / FITC-Bim BH3 peptide fluorescence polarization | inhibition, % at 10.9 µM | actives 0.7% (n = 320,000) | AID 2129, 2009;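 active means inhibition above the mean of all tested compounds plus 3 SD, cutoff set per campaign, cut at about 30% in these data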;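 further: 0% = DMSO wells and 100% = unlabeled Bim-BH3 peptide competitor; inhibitors lower millipolarization by displacing the labeled peptide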
# Target sequence (Q07817 whole entry, looked up): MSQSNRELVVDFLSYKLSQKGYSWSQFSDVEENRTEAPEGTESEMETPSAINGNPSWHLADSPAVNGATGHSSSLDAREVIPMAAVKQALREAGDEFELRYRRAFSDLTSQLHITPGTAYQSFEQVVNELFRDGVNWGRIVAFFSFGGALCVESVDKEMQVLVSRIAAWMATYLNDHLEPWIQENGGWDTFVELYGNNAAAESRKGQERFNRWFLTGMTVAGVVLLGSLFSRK
# Mcl1-Noxa inh = Mcl-1/Noxa binding inhibitors, primary screen, biochemical, TR-FRET, 1536-well; Induced myeloid leukemia cell differentiation protein Mcl-1 (Homo sapiens), Q07820; actives 1.5% (n = 220,000); AID 1022, 2008; TR-FRET Mcl-1/Noxa peptide binding, 2 h; inhibition, % at 21.7 µM;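 active means compounds that cut the protein-peptide binding signal by more than 50% relative to plate controls in a single-dose test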;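 further: His-tagged Mcl-1 with rhodamine Noxa BH3 peptide and terbium anti-His antibody; 0% = Mcl-1 plus Noxa peptide wells and 100% = peptide-only wells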
# Target sequence (Q07820 whole entry, looked up): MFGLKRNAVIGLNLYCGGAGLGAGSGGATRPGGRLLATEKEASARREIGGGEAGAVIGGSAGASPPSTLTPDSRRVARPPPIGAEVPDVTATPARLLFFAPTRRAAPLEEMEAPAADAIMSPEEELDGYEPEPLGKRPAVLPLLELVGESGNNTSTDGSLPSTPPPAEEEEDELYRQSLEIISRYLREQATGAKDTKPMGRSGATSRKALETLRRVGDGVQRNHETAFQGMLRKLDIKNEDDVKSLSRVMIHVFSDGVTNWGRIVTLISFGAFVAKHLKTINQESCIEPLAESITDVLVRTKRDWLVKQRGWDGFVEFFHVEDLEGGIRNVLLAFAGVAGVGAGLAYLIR
# Mcl1-Bid inh = Mcl-1/Bid binding inhibitors, primary screen, biochemical, TR-FRET, 1536-well; actives 0.97% (n = 220,000); TR-FRET Mcl-1/Bid-Dy647 peptide binding; inhibition, % at 21.7 µM; AID 1021, 2008;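 active means compounds that cut the binding signal by more than half at the single screening dose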;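 further: His-tagged Mcl-1 with europium anti-His antibody binding Bid BH3 peptide; 0% = Mcl-1 plus peptide wells and 100% = peptide-only wells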
# MCL1-BIM inh = inhibitors of MCL1 binding to BIM-BH3, primary screen, biochemical, fluorescence polarization; GST-MCL1 / FITC-Bim-BH3 fluorescence polarization; inhibition, % at 10.9 µM; actives 0.68% (n = 320,000); AID 2057, 2009; Induced myeloid leukemia cell differentiation protein Mcl-1 (Homo sapiens), Q07820;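 active means inhibition above the mean inhibition of all tested compounds plus 3 SD, set per campaign, cut at about 40% in these data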;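 further: 0% = DMSO wells and 100% = unlabeled Bim-BH3 peptide control; higher means more loss of mP so more displacement of Bim peptide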
# Bim-Mcl-1 = inhibitors of Bim peptide binding to Mcl-1, primary screen, biochemical, bead-based flow cytometry, multiplex; AID 1009, 2008; inhibition, % at 10 µM; Induced myeloid leukemia cell differentiation protein Mcl-1 (Homo sapiens), Q07820; actives 0.1% (n = 190,000); Bim peptide-Mcl-1 binding; in the data active means inhibition above about 40%;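 further: 0% = no compound tracer wells and 100% = peptide blocker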
# Numbers without * were called inactive; x = no result given. Rows were chosen to be rich in hits. Some 2.3% of all compounds tested hit in one or more screens of this group.
SMILES,GLD-1 RNA inh,BCLXL inh,Mcl1-Noxa inh,Mcl1-Bid inh,MCL1-BIM inh,Bim-Mcl-1
CCCN(C(=O)c1cc(S(=O)(=O)N(C)c2ccc(OCC)cc2)ccc1C)C1CCS(=O)(=O)C1 (stereo not drawn),2,-1,x,x,0,x
O=C(c1ccc(O)cc1)c1ccc(O)cc1O,3,6,-4,-19,12,x
COc1ccc2[nH]c(=O)c(CN(C3CCCCC3)C(c3nnnn3Cc3ccco3)C(C)C)cc2c1 (stereo not drawn),-15,-25,57*,-17,-34,-10
CN(C)c1ccc(NC(=O)c2cccc(N3C(=O)C4C5C=CC(C5)C4C3=O)c2)cc1 (stereo not drawn),-2,3,80*,-74,0,-2
CN=c1scc(C)n1/N=C/c1cc(Br)c(O)c(OC)c1,6,7,53*,-40,7,0
COC(=O)c1ccc2c(=O)n(CC3CCCO3)c(SCC(=O)Nc3ccc(OC)cc3OC)nc2c1 (stereo not drawn),-5,3,-39,57*,6,x
O=C(O)CCc1nc(-c2ccccc2)no1,4,-1,24,8,-6,-1
CCOC(=O)c1ccc(S(=O)(=O)NC2CCC(C)CC2)cc1 (stereo not drawn),5,3,x,x,-6,x
O=C(Nc1ccc2c(c1)nc1n2CCSC1)c1ccco1,-8,6,60*,5,18,-1
COCCn1c(-c2ccc(C)cc2)nc2oc3cc(OC)ccc3c(=O)c2c1=O,-7,-1,33,53*,5,x
CN1CCC(N(C)C(=O)COc2ccccc2Cl)CC1,1,-2,x,x,3,x
COc1ccc2c(c1)O/C(=C\c1ccco1)C2=O,0,7,7,-21,10,x
CCN(c1ccccc1)S(=O)(=O)c1ccc(Cl)c(NC(=O)COC(=O)c2cc(O)c3ccccc3c2O)c1,12,30,55*,-49,22,x
O=C(c1ccc(Cl)cc1)C1C2C(=O)N(c3ccccc3)C(=O)C2C2CCCN21 (stereo not drawn),x,x,7,-81,x,1
O=C(N/N=C/c1ccc2c(c1)OCO2)c1cc(-c2ccc(F)cc2)nc2ccccc12,0,3,5,-5,-8,-2
C[C@@H]1CC[C@H]2C(=O)N3[C@@H](CC[C@@H](C)[C@@H]3c3ccc(Br)cc3)C(=O)N2[C@H]1c1ccc(Br)cc1,9,7,27,4,6,-1
COc1cccc(N/C(SCc2ccccc2C)=C(/C#N)C(=O)NCc2cccs2)c1,8,4,48,54*,9,-3
O=C(Nc1nccs1)c1cc(-c2ccccc2)nc2ccccc12,2,-1,20,18,-4,-9
CCCc1cc(=O)oc2cc(C)cc(OCC(=O)N3CCC(C(N)=O)CC3)c12,3,2,x,x,3,x
O=C(O)c1ccccc1N/N=C/c1cc(Br)cc(Br)c1O,1,12,83*,20,15,x
CCOC(=O)C1=C(C)NC(C)=C(C(=O)OCC)C1C(=O)OCC(=O)NC(C)C,6,6,14,15,4,-2
CCOc1ccccc1-n1c(=O)c2ccccc2c2ccccc2c1=O,4,3,10,54*,-3,6
Cc1nc(=S)c2ccccc2[nH]1,-7,-2,16,5,0,33
CSc1nc(SCC(=O)O)c2sc3nc(-c4ccccc4)c4c(c3c2n1)CCC4,x,x,-77,90*,x,x
N#C/C=C1/NC(=O)c2ccccc2S1,-65,8,10,65*,7,-8
SMILES,GLD-1 RNA inh,BCLXL inh,Mcl1-Noxa inh,Mcl1-Bid inh,MCL1-BIM inh,Bim-Mcl-1
O=C(Cc1ccccc1)Nc1scc(-c2ccccc2)c1C(=O)N1CCOCC1,-1,-1,20,86*,-17,0
COc1ccc(C(=O)N2CCN(Cc3ccccc3C)CC2)cc1OC,5,4,12,75*,1,0
COc1ccc(OCc2cc(C(=O)N3C[C@H]4CC[C@H]3C4)no2)c(Cl)c1,6,-1,x,x,-3,x
O=C(NC1CCCCCC1)c1ccc(CS(=O)(=O)Cc2ccc(F)cc2)o1,5,5,x,x,4,x
COCc1ccc(C(=O)NC2CCCN(Cc3ccccc3F)C2)o1 (stereo not drawn),6,36*,x,x,-9,x
C[C@H](O)[C@H](O)[C@H]1CNc2nc(N)[nH]c(=O)c2N1,20,33*,x,x,28,x
CCC(C)(C)n1nnnc1C(c1ccc(O)c(OC)c1)N1CCN(c2nc3ccccc3s2)CC1 (stereo not drawn),-1,10,68*,13,8,-2
CN1CCN(S(=O)(=O)c2ccc(NC(=S)NC(=O)c3ccccc3)cc2)CC1,-9,-12,13,-28,-9,-2
CN=c1scc(-c2cccs2)n1/N=C/c1ccccc1O,5,9,3,-37,8,-7
CCc1ccc(S(=O)(=O)Nc2ccc(Br)cn2)cc1,9,1,x,x,-1,x
CSc1nc(SCC(N)=O)c2c3c(sc2n1)CN(C)CC3,-4,19,33,-11,20,0
CN1CCc2nc(SCC(=O)Nc3cccc(F)c3)c(C#N)c(-c3cccs3)c2C1,17,39*,-2,-16,33,1
O=c1[nH]c(=O)n(C2OC(CO)C(O)C2O)cc1Br (stereo not drawn),10,3,x,x,7,x
COC(=O)/C=c1/sc2nc3ccccc3n2c1=O,8,1,-20,11,1,-17
COc1ccc(CNC(=O)CCS(=O)(=O)Cc2cccc(Cl)c2)c(OC)c1,-9,8,0,-24,6,1
Cc1ccc(S(=O)(=O)/N=C2/C=C(C3C(=O)CC(C)(C)CC3=O)C(=O)c3ccccc32)cc1,4,3,80*,26,-9,4
COc1ccc(CC(=O)Nc2ccncc2Cl)cc1,2,0,x,x,0,x
CCNc1ccccc(C(=O)/C=C/c2ccc3c(c2)OCO3)c1=O,0,9,70*,-29,35,1
Cc1ccc(S(=O)(=O)Nc2ccnc3ccccc23)cc1,0,1,-2,63*,5,0
CC1=C(C(=O)OCC(C)C)C(c2ccsc2)NC(=O)N1 (stereo not drawn),5,-3,79*,-5,-6,-3

# Screening data deposited in PubChem BioAssay by several laboratories.
